Measurements taken from PubChem BioAssay (EPA / NIEHS).
Inconclusive results are not listed. The source holds several records for some structures; these can differ, active in one and inactive in another. The source made the active and inactive calls. The calls were made as follows, unless noted: active = hit-call score of the fitted dose curve at least 0.9, where 1 is the maximum; inactive = score below 0.9.

Tests used:
[1] = ATG_PPRE_CIS: Attagene CIS-FACTORIAL HepG2 Assay for human Peroxisome Proliferator-activated Response Element (PPRE) (AID 2282958); details: HepG2 PPRE cis-element reporter, Attagene transcription factor profiling; actives raise or lower the signal
Method in brief: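 DMSO served as negative control and baseline for bidirectional curve fitting. Signal came from PPRE-regulated reporter mRNA in HepG2 cells, measured 24 h post-dosing by RT-PCR, 6-FAM primer extension and capillary electrophoresis.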

[2] = ATG_RORE_CIS: Attagene CIS-FACTORIAL HepG2 Assay for human RAR-related Orphan Receptor Element (RORE) (AID 2282959); details: HepG2 Attagene cis-factorial RORE reporter, mRNA; actives raise or lower the signal
Method in brief: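 Transfect HepG2 with MRTUs; treat 24 h; extract RNA; RT with oligo(dT); PCR with reporter-specific primers; 6-FAM primer extension; HpaI digest 2 h at 37 C; capillary electrophoresis. Fit vs DMSO, bidirectional.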

[3] = ATG_Sox_CIS: Attagene CIS-FACTORIAL HepG2 Assay for human SRY-box transcription factor (SOX) (AID 2282960); details: HepG2 Attagene cis-factorial SOX reporter, mRNA; actives raise or lower the signal
Method in brief: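 Fluorescence-labelled cDNA fragments from reporter transcripts, sized by CE, give the signal. Cells: HepG2, transiently transfected with cis-regulated reporter units. Exposure 24 h; DMSO negative control; bidirectional curve fitting.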

[4] = molecular target: Transcription factor Sp1 (Homo sapiens) (UniProt P08047); assay: ATG_Sp1_CIS: Attagene CIS-FACTORIAL HepG2 Assay for human Specificity Protein 1 (Sp1) (AID 2282961); details: HepG2 Sp1 cis-reporter transcription, actives raise or lower the signal
Transcription factor Sp1 (Homo sapiens), sequence (P08047 whole entry, looked up): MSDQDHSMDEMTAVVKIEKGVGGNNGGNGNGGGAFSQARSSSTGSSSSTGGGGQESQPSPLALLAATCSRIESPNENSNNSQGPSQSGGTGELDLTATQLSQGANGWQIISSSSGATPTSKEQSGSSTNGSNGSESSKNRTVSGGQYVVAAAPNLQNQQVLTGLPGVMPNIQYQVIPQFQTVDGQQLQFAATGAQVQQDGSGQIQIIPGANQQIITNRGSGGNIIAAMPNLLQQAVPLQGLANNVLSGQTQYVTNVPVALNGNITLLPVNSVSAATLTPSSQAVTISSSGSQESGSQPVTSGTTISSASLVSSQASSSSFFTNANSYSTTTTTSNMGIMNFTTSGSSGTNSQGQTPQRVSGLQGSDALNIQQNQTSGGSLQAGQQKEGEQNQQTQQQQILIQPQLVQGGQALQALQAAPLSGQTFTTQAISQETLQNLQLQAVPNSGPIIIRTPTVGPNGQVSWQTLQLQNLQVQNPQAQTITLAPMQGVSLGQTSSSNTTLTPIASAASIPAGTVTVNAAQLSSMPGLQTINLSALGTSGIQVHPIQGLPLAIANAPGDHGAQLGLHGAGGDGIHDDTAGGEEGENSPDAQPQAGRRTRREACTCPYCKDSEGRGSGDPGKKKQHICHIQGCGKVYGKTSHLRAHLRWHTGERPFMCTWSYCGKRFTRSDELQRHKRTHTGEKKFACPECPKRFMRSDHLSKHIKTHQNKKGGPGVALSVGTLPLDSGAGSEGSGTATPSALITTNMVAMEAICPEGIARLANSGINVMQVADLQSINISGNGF
Method in brief: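 Chemicals are dosed onto HepG2 cells transfected with multiple cis-promoter reporter constructs, and after 24 h reporter RNA is reverse-transcribed, PCR-amplified and resolved by capillary electrophoresis for fluorescence quantitation; activity is scored up or down against DMSO.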

[5] = ATG_SREBP_CIS: Attagene CIS-FACTORIAL HepG2 Assay for human Sterol Regulatory Element Binding (SREBP) (AID 2282962); details: HepG2 Attagene cis-factorial SREBP reporter, mRNA; actives raise or lower the signal
Method in brief: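 Twenty-four hours after chemical dosing of transfected HepG2 cultures, reporter RNA was converted to cDNA, amplified, end-labelled with 6-FAM and resolved by capillary electrophoresis. Responses were fitted relative to DMSO.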

[6] = molecular target: Signal transducer and activator of transcription 3 (Homo sapiens) (UniProt P40763); assay: ATG_STAT3_CIS: Attagene CIS-FACTORIAL HepG2 Assay for human Signal Transducer and Activator of Transcription 3 (STAT3) (AID 2282963); details: HepG2, Attagene cis-factorial STAT3 reporter transcription; actives raise or lower the signal
Signal transducer and activator of transcription 3 (Homo sapiens), sequence (P40763 whole entry, looked up): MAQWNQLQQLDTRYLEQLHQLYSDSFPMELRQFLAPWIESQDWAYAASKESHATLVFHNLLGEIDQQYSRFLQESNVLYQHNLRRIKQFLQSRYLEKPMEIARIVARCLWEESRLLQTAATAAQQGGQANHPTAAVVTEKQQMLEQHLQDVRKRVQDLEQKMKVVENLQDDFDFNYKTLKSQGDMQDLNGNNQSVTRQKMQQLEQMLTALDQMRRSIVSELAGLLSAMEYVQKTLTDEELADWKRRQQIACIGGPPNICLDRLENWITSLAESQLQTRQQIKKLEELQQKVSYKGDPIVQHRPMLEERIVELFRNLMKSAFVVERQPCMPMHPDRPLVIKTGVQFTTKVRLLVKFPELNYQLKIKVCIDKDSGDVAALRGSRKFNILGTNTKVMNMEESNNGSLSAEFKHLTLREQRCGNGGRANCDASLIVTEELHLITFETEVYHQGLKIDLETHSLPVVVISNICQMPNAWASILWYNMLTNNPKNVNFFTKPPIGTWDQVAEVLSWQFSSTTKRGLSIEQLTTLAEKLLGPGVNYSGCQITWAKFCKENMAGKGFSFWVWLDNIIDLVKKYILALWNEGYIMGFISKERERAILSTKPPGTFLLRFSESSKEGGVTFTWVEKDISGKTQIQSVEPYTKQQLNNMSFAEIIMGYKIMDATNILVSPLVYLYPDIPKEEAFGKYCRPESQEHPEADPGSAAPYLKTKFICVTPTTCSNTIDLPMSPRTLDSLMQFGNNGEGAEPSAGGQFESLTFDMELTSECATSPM
Method in brief: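 After a 24 h compound incubation, total RNA from MRTU-transfected HepG2 cells was converted to cDNA and reporter sequences PCR-amplified, labelled and profiled by capillary electrophoresis. Gain and loss of signal were referenced to DMSO.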

[7] = ATG_TCF_b_cat_CIS: Attagene CIS-FACTORIAL HepG2 Assay for human T-Cell-Factor with beta-catenin (TCF/b-cat) (AID 2282965); details: HepG2 TCF/beta-catenin cis-reporter transcription, actives raise or lower the signal
Method in brief: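 Endogenous TCF/LEF activity read as reporter transcript level via RT-PCR and capillary electrophoresis fluorescence in transfected HepG2, 24 h exposure; gain or loss of signal fitted against DMSO controls.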

[8] = ATG_TAL_CIS: Attagene CIS-FACTORIAL HepG2 Assay for human TAL Basal Promoter (AID 2282966); details: HepG2 Attagene cis-factorial TAL promoter reporter; actives raise or lower the signal;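 also: background control endpoint measuring basal TAL promoter reporter mRNA not a specific factor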
Method in brief: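 HepG2 cells transiently transfected with multiplexed cis-promoter reporter units, dosed 24 h. Reporter mRNA quantified by RT-PCR, 6-FAM labelling, HpaI digestion and capillary electrophoresis; TAL basal promoter serves as background control, fitted bidirectionally versus DMSO.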

[9] = ATG_TGFb_CIS: Attagene CIS-FACTORIAL HepG2 Assay for human Transforming Growth Factor (TGF) (AID 2282967); details: HepG2 Attagene CIS TGFb reporter, mRNA transcription; actives raise or lower the signal
Method in brief: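 Multiplexed cis-reporter HepG2 system, 24 h treatment; mRNA induction read by fluorescence after RT-PCR and CE; DMSO negative control, bidirectional curve fitting.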

[10] = ATG_VDRE_CIS: Attagene CIS-FACTORIAL HepG2 Assay for human Vitamin D Receptor Element (VDRE) (AID 2282968); details: HepG2 VDRE cis-reporter transcription, actives raise or lower the signal
Method in brief: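 In transiently transfected HepG2 liver cells, gain or loss of reporter mRNA after 24 h exposure is scored relative to DMSO, using fluorescence detection by capillary electrophoresis of RT-PCR products.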

[11] = molecular target: Estrogen receptor (Homo sapiens) (UniProt P03372); assay: ATG_ERa_TRANS: Attagene TRANS-FACTORIAL HepG2 Assay for human Estrogen Receptor alpha (ERa) (AID 2282970; active = hit-call score of the fitted dose curve at least 0.9, where 1 is the maximum); details: HepG2 Attagene TRANS ERa GAL4 reporter, mRNA
Estrogen receptor (Homo sapiens), sequence (P03372 whole entry, looked up, the tested form may be a part): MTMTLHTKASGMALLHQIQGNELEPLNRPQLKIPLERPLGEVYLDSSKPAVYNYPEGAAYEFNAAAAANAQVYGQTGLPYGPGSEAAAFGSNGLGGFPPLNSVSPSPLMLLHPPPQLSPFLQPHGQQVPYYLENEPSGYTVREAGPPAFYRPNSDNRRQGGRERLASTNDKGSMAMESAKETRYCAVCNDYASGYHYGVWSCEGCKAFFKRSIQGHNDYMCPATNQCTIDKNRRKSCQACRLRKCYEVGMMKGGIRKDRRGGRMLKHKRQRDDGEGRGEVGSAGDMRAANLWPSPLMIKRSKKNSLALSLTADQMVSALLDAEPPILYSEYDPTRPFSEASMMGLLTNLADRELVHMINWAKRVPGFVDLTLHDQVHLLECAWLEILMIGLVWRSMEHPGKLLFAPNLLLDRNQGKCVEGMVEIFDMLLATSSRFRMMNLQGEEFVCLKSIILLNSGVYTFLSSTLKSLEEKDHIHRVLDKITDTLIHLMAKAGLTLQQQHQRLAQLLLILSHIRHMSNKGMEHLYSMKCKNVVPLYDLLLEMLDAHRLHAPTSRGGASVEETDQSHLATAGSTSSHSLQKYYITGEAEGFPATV
Method in brief: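 HepG2 cells transiently transfected with multiplexed GAL4-UAS reporter units read out chimeric NR-Gal4 activity. After 24 h compound exposure, reporter mRNA was quantified by RT-PCR, 6-FAM labeling, HpaI digestion and capillary electrophoresis, relative to DMSO.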

[12] = molecular target: X-box-binding protein 1 (Homo sapiens) (UniProt P17861); assay: ATG_Xbp1_CIS: Attagene CIS-FACTORIAL HepG2 Assay for human X-box Binding Protein 1 (XBP1) (AID 2282972); details: HepG2 XBP1 cis-element reporter, Attagene multiplex; actives raise or lower the signal
X-box-binding protein 1 (Homo sapiens), sequence (P17861 whole entry, looked up): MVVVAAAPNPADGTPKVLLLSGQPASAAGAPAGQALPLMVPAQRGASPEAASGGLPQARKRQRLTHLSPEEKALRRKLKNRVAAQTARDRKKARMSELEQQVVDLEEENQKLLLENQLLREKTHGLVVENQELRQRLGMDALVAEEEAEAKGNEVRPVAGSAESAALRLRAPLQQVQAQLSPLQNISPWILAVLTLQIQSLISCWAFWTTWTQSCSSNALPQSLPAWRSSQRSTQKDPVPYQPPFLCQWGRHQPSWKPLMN
Method in brief: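 After a 24-hour chemical exposure of HepG2 cells carrying cis-regulated reporters, reporter mRNA levels are assessed. Quantification uses RT-PCR, 6-FAM labelling and capillary electrophoresis. Gain- or loss-of-signal is fitted against DMSO.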

[13] = ATG_TA_CIS: Attagene CIS-FACTORIAL HepG2 Assay for human TA Basal Promoter (AID 2282964); details: HepG2 Attagene CIS-factorial TA basal promoter reporter; actives raise or lower the signal
Method in brief: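 Cis-factorial format in HepG2: reporters report endogenous factors, not chimeric Gal4 fusions. After 24 h treatment, reporter transcripts were measured by RT-PCR-capillary electrophoresis fluorescence, analysed bidirectionally versus DMSO.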

[14] = molecular target: Steroid hormone receptor ERR1 (Homo sapiens) (UniProt P11474); assay: ATG_ERRa_TRANS: Attagene TRANS-FACTORIAL HepG2 Assay for human Estrogen-Related Receptor alpha (ERRa) (AID 2282971; active = hit-call score of the fitted dose curve at least 0.9, where 1 is the maximum); details: HepG2 Attagene TRANS reporter, ERRa transactivation
Steroid hormone receptor ERR1 (Homo sapiens), sequence (P11474 whole entry, looked up, the tested form may be a part): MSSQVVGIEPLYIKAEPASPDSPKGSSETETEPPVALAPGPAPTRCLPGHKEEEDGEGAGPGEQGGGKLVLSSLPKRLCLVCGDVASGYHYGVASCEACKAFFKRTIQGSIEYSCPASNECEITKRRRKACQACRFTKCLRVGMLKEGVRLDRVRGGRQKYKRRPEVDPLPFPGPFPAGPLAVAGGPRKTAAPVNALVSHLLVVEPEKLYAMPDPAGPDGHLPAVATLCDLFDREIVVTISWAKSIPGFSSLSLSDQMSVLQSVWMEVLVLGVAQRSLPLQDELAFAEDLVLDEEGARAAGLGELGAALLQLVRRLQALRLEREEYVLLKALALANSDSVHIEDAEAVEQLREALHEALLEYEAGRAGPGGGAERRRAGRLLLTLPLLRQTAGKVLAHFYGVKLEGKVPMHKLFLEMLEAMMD
Method in brief: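 HepG2 cells transiently transfected with GAL4-UAS reporter units and chimeric NR-Gal4 constructs; after 24 hour compound incubation, reporter mRNA quantified by RT-PCR, fluorescent labelling and capillary electrophoresis, gain of signal versus DMSO.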

[15] = molecular target: Glucocorticoid receptor (Homo sapiens) (UniProt P04150); assay: ATG_GR_TRANS: Attagene TRANS-FACTORIAL HepG2 Assay for human Glucocorticoid Receptor (GR) (AID 2282978; active = hit-call score of the fitted dose curve at least 0.9, where 1 is the maximum;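 also: activators score as hits since higher reporter transcript over DMSO is fitted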); details: HepG2 Attagene TRANS GR reporter, mRNA transcription
Glucocorticoid receptor (Homo sapiens), sequence (P04150 whole entry, looked up, the tested form may be a part): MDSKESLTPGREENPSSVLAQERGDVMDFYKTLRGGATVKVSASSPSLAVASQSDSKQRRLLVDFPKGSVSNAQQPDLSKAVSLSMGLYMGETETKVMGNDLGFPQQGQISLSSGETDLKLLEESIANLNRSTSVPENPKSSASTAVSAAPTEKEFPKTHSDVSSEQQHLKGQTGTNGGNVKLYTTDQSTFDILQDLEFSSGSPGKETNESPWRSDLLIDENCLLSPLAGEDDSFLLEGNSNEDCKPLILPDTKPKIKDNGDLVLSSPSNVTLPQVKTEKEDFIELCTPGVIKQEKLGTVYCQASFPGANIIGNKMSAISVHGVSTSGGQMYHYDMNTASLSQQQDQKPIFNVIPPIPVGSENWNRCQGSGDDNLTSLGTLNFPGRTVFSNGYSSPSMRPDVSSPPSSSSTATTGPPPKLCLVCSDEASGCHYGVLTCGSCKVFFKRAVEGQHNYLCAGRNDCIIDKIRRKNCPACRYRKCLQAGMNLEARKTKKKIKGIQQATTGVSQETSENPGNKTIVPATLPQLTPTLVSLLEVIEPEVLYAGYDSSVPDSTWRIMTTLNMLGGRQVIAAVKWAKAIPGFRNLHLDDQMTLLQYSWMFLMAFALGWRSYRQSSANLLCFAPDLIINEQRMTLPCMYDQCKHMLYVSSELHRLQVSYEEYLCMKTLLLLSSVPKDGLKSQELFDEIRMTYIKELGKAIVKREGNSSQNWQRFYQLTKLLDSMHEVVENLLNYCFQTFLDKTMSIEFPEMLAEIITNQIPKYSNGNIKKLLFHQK
Method in brief: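 Transiently transfected HepG2 cells express chimeric NR-GAL4 proteins acting on GAL4-UAS reporter units. Compounds are applied for 24 h. mRNA induction over DMSO is measured by capillary electrophoresis.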

[16] = molecular target: Nuclear receptor subfamily 1 group I member 3 (Homo sapiens) (UniProt Q14994); assay: ATG_CAR_TRANS: Attagene TRANS-FACTORIAL HepG2 Assay for human Constitutive Androstane Receptor (CAR) (AID 2282969; active = hit-call score of the fitted dose curve at least 0.9, where 1 is the maximum;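 also: activators raise reporter mRNA above DMSO so AC50 marks induction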); details: HepG2 Attagene TRANS-FACTORIAL CAR reporter
Nuclear receptor subfamily 1 group I member 3 (Homo sapiens), sequence (Q14994 whole entry, looked up, the tested form may be a part): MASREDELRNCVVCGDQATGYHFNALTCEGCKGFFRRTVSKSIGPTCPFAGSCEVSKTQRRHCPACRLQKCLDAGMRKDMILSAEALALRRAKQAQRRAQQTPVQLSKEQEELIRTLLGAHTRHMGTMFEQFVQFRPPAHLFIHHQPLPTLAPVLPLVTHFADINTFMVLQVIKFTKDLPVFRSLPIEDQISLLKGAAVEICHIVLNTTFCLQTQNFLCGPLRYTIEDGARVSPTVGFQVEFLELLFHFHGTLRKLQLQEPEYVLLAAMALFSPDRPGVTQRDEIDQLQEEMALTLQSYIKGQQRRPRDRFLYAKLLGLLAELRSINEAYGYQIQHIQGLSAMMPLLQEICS
Method in brief: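 Readout is reporter mRNA induction, quantified by fluorescent primer extension and capillary electrophoresis after RT-PCR. Cells were HepG2 transiently carrying chimeric NR-Gal4 constructs with GAL4-UAS reporters, treated for 24 h; activity scored upward from DMSO.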

[17] = ATG_M_19_TRANS: Attagene TRANS-FACTORIAL HepG2 Assay for M19 Transcription Factor (Internal Marker) (AID 2282974; active = hit-call score of the fitted dose curve at least 0.9, where 1 is the maximum); details: HepG2 Attagene TRANS-FACTORIAL M19 internal marker reporter
Method in brief: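 Multiplexed TRANS format: HepG2 liver cells bearing transient GAL4-UAS reporter units, chemical treatment 24 h, reporter transcripts quantified by RT-PCR plus capillary electrophoresis. DMSO defines baseline.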

[18] = ATG_GAL4_TRANS: Attagene TRANS-FACTORIAL HepG2 Assay for GAL4 (Internal Marker) (AID 2282976; active = hit-call score of the fitted dose curve at least 0.9, where 1 is the maximum); details: HepG2 Attagene TRANS GAL4 internal marker reporter
Method in brief: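 Background-control readout: GAL4-UAS reporter transcript in transiently transfected HepG2 cells after 24 h compound exposure. Measured by RT-PCR, 6-FAM primer extension, HpaI digest and capillary electrophoresis; gain-of-signal fit versus DMSO.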

## C=COC(=O)C(C)(C)CCCCCC
[1]
  outcome: inactive
[2]
  outcome: inactive
[3]
  outcome: inactive
[4]
  outcome: inactive
[5]
  outcome: inactive
[6]
  outcome: inactive
[7]
  outcome: inactive
[8]
  outcome: inactive
[9]
  outcome: inactive
[10]
  outcome: inactive
[11]
  AC50: 41 µM (active)
[12]
  outcome: inactive

## O=C(O)CCC(F)(F)C(F)(F)C(F)(F)C(F)(F)C(F)(F)F
[1]
  outcome: inactive
[3]
  outcome: inactive
[4]
  outcome: inactive
[5]
  outcome: inactive
[6]
  outcome: inactive
[13]
  outcome: inactive
[7]
  outcome: inactive
[8]
  outcome: inactive
[9]
  outcome: inactive
[10]
  outcome: inactive
[11]
  AC50: 118 µM (active)
  outcome: inactive
[14]
  outcome: inactive
[12]
  outcome: inactive
[15]
  outcome: inactive

## CCC(C)c1nccnc1OC (stereo not given)
[1]
  outcome: inactive
[2]
  outcome: inactive
[3]
  outcome: inactive
[4]
  outcome: inactive
[6]
  outcome: inactive
[8]
  outcome: inactive
[9]
  outcome: inactive
[16]
  outcome: inactive
[14]
  outcome: inactive
[12]
  outcome: inactive
[17]
  outcome: inactive
[18]
  outcome: inactive

## O=S(=O)(O)c1ccccc1
[1]
  AC50: 57.9 µM (active)
  outcome: inactive
[2]
  outcome: inactive
[3]
  outcome: inactive
[5]
  outcome: inactive
[6]
  outcome: inactive
[13]
  outcome: inactive
[8]
  outcome: inactive
[9]
  outcome: inactive
[10]
  outcome: inactive
[12]
  outcome: inactive
[18]
  outcome: inactive
[15]
  outcome: inactive

## CCc1ccccc1O
[1]
  outcome: inactive
[3]
  outcome: inactive
[4]
  outcome: inactive
[6]
  outcome: inactive
[13]
  outcome: inactive
[7]
  outcome: inactive
[8]
  outcome: inactive
[9]
  outcome: inactive
[10]
  AC50: 27.9 µM (active)
[11]
  outcome: inactive
[12]
  outcome: inactive
[17]
  outcome: inactive
[15]
  outcome: inactive

## CC[N+](CC)(CC)Cc1ccccc1
[1]
  outcome: inactive
[3]
  outcome: inactive
[4]
  outcome: inactive
[6]
  outcome: inactive
[13]
  outcome: inactive
[8]
  outcome: inactive
[9]
  outcome: inactive
[10]
  outcome: inactive
[16]
  outcome: inactive
[14]
  outcome: inactive
[12]
  outcome: inactive
[18]
  outcome: inactive
[15]
  outcome: inactive

## O=C1c2ccc(O)c(O)c2C(=O)c2c(O)ccc(O)c21
[1]
  outcome: inactive
[2]
  outcome: inactive
[3]
  outcome: inactive
[4]
  outcome: inactive
[5]
  outcome: inactive
[6]
  outcome: inactive
[13]
  outcome: inactive
[7]
  outcome: inactive
[8]
  outcome: inactive
[9]
  outcome: inactive
[10]
  outcome: inactive
[11]
  AC50: 4.53 µM (active)
[12]
  outcome: inactive

## CCCCCc1ccc(O)cc1
[1]
  outcome: inactive
[2]
  outcome: inactive
[3]
  outcome: inactive
[4]
  outcome: inactive
[6]
  outcome: inactive
[13]
  outcome: inactive
[7]
  outcome: inactive
[8]
  outcome: inactive
[9]
  outcome: inactive
[10]
  outcome: inactive
[11]
  AC50: 1.6 µM (active)
[12]
  outcome: inactive

## C[N+](C)(CCCNS(=O)(=O)CCC(F)(F)C(F)(F)C(F)(F)C(F)(F)C(F)(F)C(F)(F)F)CC(=O)[O-]
[1]
  outcome: inactive
[2]
  outcome: inactive
[3]
  outcome: inactive
[4]
  outcome: inactive
[5]
  AC50: 0.00355 µM (active)
[6]
  outcome: inactive
[8]
  outcome: inactive
[9]
  outcome: inactive
[10]
  outcome: inactive
[16]
  outcome: inactive
[14]
  outcome: inactive
[12]
  outcome: inactive
